Sampled rows, rich in hits. Any-hit rate of the full collection: about 21%.
D3 antag = antagonists of human D3 dopamine receptor; P35462; D3R cells, DiscoveRx beta-arrestin luminescence, antagonist mode; active compounds read low; max response, negative = inhibition, %; actives 2.5% (n = 360,000); in the data active = max response below about -50%; inconclusive = no clear call, values can overlap the other calls; also: % is scaled to controls: 0 for no effect and ±100 for the full control effect
Target sequence (P35462 whole entry, looked up): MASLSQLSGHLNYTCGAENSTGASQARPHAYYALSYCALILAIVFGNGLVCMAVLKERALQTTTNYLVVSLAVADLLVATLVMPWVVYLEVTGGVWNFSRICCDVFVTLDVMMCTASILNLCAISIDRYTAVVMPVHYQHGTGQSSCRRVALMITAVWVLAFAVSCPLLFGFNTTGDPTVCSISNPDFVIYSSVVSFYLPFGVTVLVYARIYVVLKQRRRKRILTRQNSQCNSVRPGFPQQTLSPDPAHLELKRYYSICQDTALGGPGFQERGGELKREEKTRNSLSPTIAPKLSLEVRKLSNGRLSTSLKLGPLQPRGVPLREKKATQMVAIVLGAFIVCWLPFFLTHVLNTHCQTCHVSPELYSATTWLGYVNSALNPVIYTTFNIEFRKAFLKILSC
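Cells expressing the human receptor were seeded at 1500 cells/well, incubated overnight at 37 degrees C in 5% CO2, then exposed to library compounds with dopamine controls for 90 minutes at 37 degrees C before luminescent detection.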
TDP1 cell noCPT = qHTS for Inhibitors of human tyrosyl-DNA phosphodiesterase 1 (TDP1): qHTS in cells in absence of CPT; AID 686978, 2013; Potency, µM (top dose mostly 46.2 µM), inactives show at the highest dose activity change, negative = growth inhibition, hits mostly inhibitors; DT40 Tdp1-/- hTDP1 cells, no CPT, ATP luminescence, 48 h; actives 15% (n = 420,000); also: potency is read from the fitted curve at half-maximal effect; % is scaled to controls: 0 for no effect and ±100 for the full control effect; nearly all actives have a fitted effect of over 55% in size
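Cells were dispensed at 400 per well, compounds added by pin tool, plates incubated ≥48 hr at 37 °C, then CellTiter-Glo added for 30 min at room temperature before luminescence reading. Line: DT40 Tdp1-/- complemented with hTDP1; camptothecin omitted.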
DT40 TDP1 CPT = DT40-hTDP1 cell growth loss with CPT. chicken DT40 Tdp1-/-;hTDP1 cells + 20 nM CPT, ATP luminescence, 48 h. Potency, µM (series often up to 46.2 µM), without a hit: at the top dose activity change, negative = growth inhibition, hits mostly inhibitors. actives 12% (n = 420,000); also: potency is read from the fitted curve at half-maximal effect; % is scaled to controls: 0 for no effect and ±100 for the full control effect; nearly all actives have a fitted effect of over 55% in size
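Cell growth measured by CellTiter-Glo luminescence after a minimum 48 h, 37 C compound exposure with 20 nM CPT in Tdp1-knockout DT40 cells stably expressing hTDP1, seeded 400/well; qHTS titration format.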
DRD3 agonist = activates the human D3 dopamine receptor; P35462; D3R DiscoveRx beta-arrestin cells, luminescence, 90 min; max activation, %; actives 0.58% (n = 410,000); AID 652048; in the data active = max activation above about 30%; also: 0% is about no effect
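Agonist mode: compounds and dopamine controls were applied to plated cells for 90 min at 37 degrees C after an overnight attachment at 1500 cells/well. Luminescent read-out followed 30 - 60 minutes at room temperature with DiscoveRx detection reagent.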
IL1B secr inh = blocks inflammasome-driven IL-1 beta release. activity change, % at 57.5 µM. AID 743279. THP-1 LPS/ATP IL-1B secretion, AlphaLISA, 16 h; active compounds read low. actives 4.7% (n = 360,000); in the data active = activity change below about -50%; inconclusive = mostly about -30% to -49%; also: % is scaled to controls: 0 for no effect and ±100 for the full control effect
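THP-1 cells pretreated 1 hr with compounds (up to 57.5 uM final), then stimulated with LPS (250 ng/mL final) plus ATP (1.25 mM final); secreted IL-1B measured by AlphaLISA after 16 hr, decreased signal indicating inhibition.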
ClpP mod = qHTS Assay for Activators of ClpP; ATP-dependent Clp protease proteolytic subunit (Bacillus subtilis (strain 168)), P80244; purified B. subtilis ClpP, FRET peptide cleavage, 20 min; Potency, µM (titrated, usually from 57.5 µM), without a hit: at the highest dose activity change, negative = active; actives 1.9% (n = 340,000); active = well fitted falling curve with a large enough effect; inconclusive = small, poorly fitted or top-dose-only effect; inactive = no such curve, though single readings can be large or run the other way; also: potency is read from the fitted curve at half-maximal effect; the source files actives as falling curves though it sought activators and does not explain the sign; nearly all actives have a fitted effect of over 65% in size
Target sequence (P80244 whole entry, looked up): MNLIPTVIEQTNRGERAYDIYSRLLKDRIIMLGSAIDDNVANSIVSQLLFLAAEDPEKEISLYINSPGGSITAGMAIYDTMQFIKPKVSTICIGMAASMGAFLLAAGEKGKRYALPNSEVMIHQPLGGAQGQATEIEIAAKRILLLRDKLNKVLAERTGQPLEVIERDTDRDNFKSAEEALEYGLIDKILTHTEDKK
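Purified B. subtilis ClpP, 10 microg/mL final in Tris/HCl pH8 with KCl, BSA, glycerol and Tween-20, cleaved an Abz/nitrotyrosine-quenched decapeptide. Fluorescence (ex 320, em 430) was read at 0 and 20 min at room temperature. Delta was normalized to 5.8 microM ADEP and DMSO/no-enzyme controls.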
Starred values were filed as active, the others as inactive; u = inconclusive; x = no result shown. Unless noted, calls follow the shape of the dose curve; as a rule, active = well fitted inhibition curve with a large enough effect; inconclusive = small, poorly fitted or top-dose-only effect; inactive = flat fitted curve, though single readings scatter.

SMILES	D3 antag	TDP1 cell noCPT	DT40 TDP1 CPT	DRD3 agonist	IL1B secr inh	ClpP mod
CCOC(=O)c1cc(OC(=O)c2cccc(Cl)c2)n(-c2ccccc2)n1	x	-6%	-13%	-5	x	-4%
CC(=O)N(/N=C1\Sc2ccccc2C1=O)c1ccccc1	-59*	u	u	-2	14	-1%
CCCNC(=S)Nc1cccc(C(F)(F)F)c1	0	-17%	-6%	2	4	-3%
CCOC(=O)C1CCN(C(=O)c2ccc3c(c2)sc2nc(-c4ccc(C)cc4)cn23)CC1	x	u	-27%	-7	x	-6%
Cc1c2ccccc2cc[n+]1C	x	-16%	-6%	x	x	5%
C=CCOc1ccccc1CN1CCC(CO)(CCOc2ccccc2)CC1	3	18µM*	u	-14	u	x
O=C(CCCSc1nnnn1-c1cccc2ccccc12)c1ccc(F)cc1	12	21µM*	-16%	7	-4	0%
Cc1ccc(C)c(N2CCN(C(c3ccc(F)cc3)c3nnc(-c4ccccc4)o3)CC2)c1 (stereo not given)	x	15µM*	u	-6	x	-1%
Cc1ccc(Cn2c(O)c(N=NC(=S)Nc3ccccc3F)c3ccccc32)cc1	4	5.8µM*	6.5µM*	-2	-6	-1%
CCc1ccc(C2c3c(-c4cc(C)ccc4O)n[nH]c3C(=O)N2CCO)cc1 (stereo not given)	x	u	u	7	x	0%
O=C(CN1C(=O)NC2(CCCCC2)C1=O)NCCCSc1ccccc1	-3	-3%	-1%	2	14	-2%
C=CCC[C@H](Cc1ccc(F)cc1)C(=O)OC[C@@H](NC(=O)[C@@H](CC=C)CC(=O)N(CCO)Cc1ccccc1)C(C)(C)C	-12	u	26µM*	-7	u	-2%
CN1CCN(S(=O)(=O)c2ccc(Cl)c(C(F)(F)F)c2)CC1	2	1%	-3%	4	24	-1%
Cc1ccc(S(=O)(=O)Nc2cccc(C(=O)NCC(c3ccccc3)N(C)C)c2)cc1F (stereo not given)	u	u	-15%	-23	u	x
Cc1cccc(NC(=O)c2nc[nH]c2C(=O)NCCCNC(=O)c2[nH]cnc2C(=O)Nc2cccc(C)c2)c1	146	u	-2%	7	-1	-3%
CCOCCCn1c(SCC(=O)Nc2oc(C)c3c(C)n[nH]c(=O)c23)nnc1-c1ccncc1	0	2%	3%	12	1	x
COc1ccc(/C=N/NC(=O)c2cccc([N+](=O)[O-])c2)cc1OS(=O)(=O)c1ccccc1	-9	16µM*	u	12	-19	0%
CN(Cc1ccccc1)C(=O)c1nc(-c2ccc(Cl)cc2)n2c1CCCCC2	x	u	u	-2	x	-2%
CN(C(=O)COC(=O)/C=C/c1ccccc1)C1CCS(=O)(=O)C1 (stereo not given)	19	-13%	-2%	-4	0	-4%
CN(C)/N=N/c1nc[nH]c1C(N)=O	x	-16%	-4%	11	x	x
C1=Cc2ccccc2/C1=C\c1cc2c3c(c1)CCCN3CCC2	x	5µM*	1.1µM*	x	x	-5%
Cc1ccccc1CCNC(=O)c1ccc(Cn2c(=O)c3cccn3c3cccnc32)cc1	x	18µM*	u	-7	x	4%
CC(=O)c1ccc(OC2(C)CCN(Cc3cc4ccccc4[nH]3)C2)cc1 (stereo not given)	-55*	8.2µM*	4.1µM*	-20	17	1%
CCOC(=O)COc1ccccc1C1Nc2ccccc2C(=O)N1c1cccc(Cl)c1 (stereo not given)	-19	u	u	-27	-1	25µM*
CCNc1nc(NCC)nc(Oc2ccc(OCC)nn2)n1	6	0%	-2%	2	-4	0%
SMILES	D3 antag	TDP1 cell noCPT	DT40 TDP1 CPT	DRD3 agonist	IL1B secr inh	ClpP mod
O=C(Nc1ncccn1)c1cc(-c2cccc(Br)c2)nc2ccccc12	14	u	u	-8	u	-7%
O=C(Nc1cc(-c2ccccc2)nn1-c1c(Cl)cccc1Cl)c1ccc(F)cc1	2	18µM*	21µM*	0	-25	-2%
O=C(COc1cccc2cccnc12)N/N=C/c1ccc(O)cc1	6	-29%	u	3	-20	2%
COc1ccc(CN(Cc2ccccc2)C(=O)c2ccc(NC(C)=O)cc2)cc1COc1ccc(NC(C)=O)cc1	x	u	u	x	x	-2%
O=C1C2C3C=CC(C3)C2C(=O)N1c1n[nH]c(-c2ccccc2)n1 (stereo not given)	-4	0%	3%	34*	-1	1%
CCNc1nc(NCC)nc(SCCOc2ccc(C)cc2)n1	32	18µM*	21µM*	5	-8	-1%
O=[N+]([O-])c1ccc(-c2ccc(/C=N/Nc3nc(N4CCCC4)nc(N4CCCC4)n3)o2)cc1	48	4.6µM*	15µM*	22	41	x
COc1ccc(C)cc1NC(=O)CN1CCN(S(=O)(=O)c2ccc(C(C)C)cc2)CC1	0	16µM*	u	-2	-17	u
S=C(NCCc1ccccn1)Nc1ccc(Cl)c(Cl)c1	-11	u	u	3	-19	-2%
Cc1nn(C)cc1CN1CCCC(C(=O)c2ccc(-c3ccccc3)c(F)c2)C1 (stereo not given)	-13	18µM*	18µM*	0	-57*	x
COc1ccc(OC)c(NC(=O)CSC2=Nc3ccccc3C3=NC(CCC(=O)NCc4ccccc4)C(=O)N23)c1 (stereo not given)	x	u	u	-15	x	-5%
